Molecules are shown by their SMILES. Several values for one entry are separate records, joined by “and”; a condition that tells them apart may be missing. Equal entries are not always repeated. The whole screen tested about 420,000 compounds, of which about 50,000 (12%) were called active. Where a call stands in place of a potency, no number is given. Roughly 26% stayed inconclusive and do not appear here. The full list was thinned out, with actives kept by preference. Values without a mark were called inactive. The call rests on the fitted dose curve; in most records, active means well fitted inhibition curve with a large enough effect; inconclusive means small, poorly fitted or top-dose-only effect; inactive means flat fitted curve, though single readings scatter.
Potency means the concentration at half of the fitted maximal effect.

A short description of this assay: qHTS for Inhibitors of human tyrosyl-DNA phosphodiesterase 1 (TDP1): qHTS in cells in presence of CPT. Further: nearly all actives have a fitted effect of over 55% in size. Conditions: chicken DT40 Tdp1-/-;hTDP1 cells + 20 nM CPT, ATP luminescence, 48 h; series mostly up to 46.2 µM. An outline of the steps: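 Chicken DT40 Tdp1-/- cells stably complemented with human TDP1 were seeded at 400 cells/well in medium containing 20 nM camptothecin, exposed to pin-transferred compounds, and grown at 37 °C for at least 48 hr. Viability was read as ATP luminescence.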
For the molecule `CCOC(=O)C(NC(=O)CC(C)C)(Nc1sc2c(c1C(N)=O)CCCC2)C(F)(F)F` (stereo unspecified), the Potency entry was “inactive”.

On to `COCCN(C(=O)c1ccco1)c1nnc(-c2ccc(OC)cc2)s1`, for which the Potency entry was “inactive”.

On to `CC(=O)NC12CC3CC(C1)CC(C(=O)N1CCN(S(=O)(=O)c4cccs4)CC1)(C3)C2`, for which the Potency entry is “inactive”.

On to `Cc1c(C(=O)NNC(=O)c2ccncc2)oc2ccccc12`, for which the Potency entry was “inactive”.

With `Cc1ccc(C(=O)C[n+]2cc(-c3ccccc3)n3c2CCCCC3)cc1`, the Potency was 5.62 µM (active) and 1.64 µM (active).

With `CCc1nonc1NC(=O)c1oc2ccc(Cl)cc2c1C`, the Potency result is “inactive”.

`COc1ccc(OCc2n[nH]c(=S)n2N)cc1`: the Potency was 18.4 µM (active).

For the molecule `CCc1c(-c2ccc(F)cc2)ncn1Cc1cccc(-c2ccccc2)c1`, the Potency is 11.6 µM (active).

As to `Brc1nc2ncnc(NCc3ccco3)c2[nH]1`, the Potency result is “inactive”.

As to `COCCn1c(SCC(=O)Nc2nc(C)cs2)nnc1C(C)C`, the Potency result is “inactive”.

`O=C(CSc1nnc(-c2cccs2)n1-c1ccccc1)NCc1ccco1`: the Potency entry is “inactive”.

For `O=C(COC(=O)c1ccccc1OCCOc1ccccc1)Nc1cccc(Br)c1`, the Potency entry is “inactive”.

Take `CC(=O)NS(=O)(=O)c1ccc(N/C(N)=N/c2nc(C)cc(C)n2)cc1`: the Potency result is “inactive”.

In the case of `O=C(CNC(=O)c1cc(S(=O)(=O)N2CCOCC2)ccc1N1CCCC1)Nc1ccc(F)c(F)c1`, the Potency result was “inactive”.

In the case of `CCCCC1(C(=O)OCC)NC(c2ccc(O)cc2)C2C(=O)N(c3ccccc3)C(=O)C21` (stereo unspecified), the Potency is 14.6 µM (active).

Turning to `CC(=O)C[C@@H]1OC[C@H](C)N1S(=O)(=O)c1ccc(C)cc1`, the Potency entry was “inactive”.

With `CC(C)c1cccc(C(C)C)c1Nc1cn[nH]c1`, the Potency was 14.6 µM (active).

As to `Cn1c(=O)c2c(nc(SCCNS(=O)(=O)c3ccccc3)n2C)n(C)c1=O`, the Potency entry is “inactive”.

As to `CC(=O)O[C@H]1c2ccccc2-c2ccccc2[C@@H]1OC(C)=O`, the Potency entry is “inactive”.

As to `CC1CCCC(NC(=O)COC(=O)[C@@H]2CC(O)CN2S(=O)(=O)c2ccc3c(c2)OCCO3)C1C` (stereo partly specified), the Potency entry is “inactive”.

`O=c1c(CN2CCOc3ccc(CN4CCC(Oc5cccnc5)CC4)cc3C2)coc2ccccc12`: the activity change, negative = growth inhibition is 0.59% [at 9.04 µM].

On to `CCOc1ccccc1Nc1ccc2nonc2c1[N+](=O)[O-]`, for which the Potency entry was “inactive”.

`Cc1ccc(CNC(=O)CCc2c(C)nc3nc(CNC(=O)OC(C)(C)C)nn3c2C)cc1`: the Potency result was “inactive”.

On to `O=C(O)c1ccc(S(=O)(=O)N2CCOCC2)o1`, for which the Potency entry was “inactive”.

As to `CCn1c(SCC(=O)NCC2CCCO2)nc2ccccc21` (stereo unspecified), the Potency entry was “inactive”.

As to `Nc1nonc1-n1nnc(C(=O)N/N=C\c2ccncc2)c1CN1CCCCC1`, the Potency result was “inactive”.

On to `COc1cccc(/C=C2\C=C(c3ccc(C)cc3)OC2=O)c1OC(C)=O`, for which the Potency result was “inactive”.

Take `O=C(Oc1ccc([N+](=O)[O-])cc1)c1ccc2ccccc2n1`: the Potency entry is “inactive”.

On to `COC(=O)Cc1[nH]n(-c2nc3ccccc3s2)c(=O)c1C(C)=Nc1ccc(OC)cc1`, for which the Potency is 5.17 µM (active).

Take `Cc1ccc(C)c(C(=O)N2CCC(n3nccc3NC(=O)C3CC3)CC2)c1`: the Potency entry is “inactive”.

`CCCNC(=S)N1CCC(NC(=O)c2ccc(OC)cc2)CC1`: the Potency result was “inactive”.

On to `O=C(COC(=O)c1ccccc1Br)Nc1nnc(-c2ccccc2)o1`, for which the Potency entry was “inactive”.

For `COc1cc(NC(=O)CCNC(=O)Cn2ccc3ccccc3c2=O)cc(OC)c1OC`, the Potency entry was “inactive”.

Regarding `O=C(CSc1ccccc1)Nc1cccc(S(=O)(=O)N2CCOCC2)c1`, the Potency result is “inactive”.

In the case of `Cc1ccc(CNC(=O)CSC2=Nc3ccccc3C3=NC(C)C(=O)N23)cc1` (stereo unspecified), the Potency entry was “inactive”.

As for `CCOC(=O)c1cc(NC(=O)c2cccnc2)cc(C(=O)OCC)c1`, the Potency entry was “inactive”.

For the molecule `COc1ccc(OC)c(Cc2nnc(CCC(=O)NC3CCCC3)o2)c1`, the Potency result was “inactive”.

As to `CC1Cc2ccccc2N1S(=O)(=O)c1cccc(C(=O)OCC(=O)N2CCOCC2)c1` (stereo unspecified), the Potency entry was “inactive”.

As for `COc1ccc(C(=O)Nc2ccc(S(=O)(=O)Nc3onc(C)c3C)cc2)cc1OC`, the Potency result was “inactive”.

`COc1cccc(/C=C2/SC(=S)N(CC(=O)NC3C=CS(=O)(=O)C3)C2=O)c1` (stereo unspecified): the Potency entry was “inactive”.

Regarding `CC(C)Cn1c(N)c(C(=O)COC(=O)CN2C(=O)C3CC=CCC3C2=O)c(=O)n(C)c1=O` (stereo unspecified), the Potency is 16.4 µM (active).

`CC[C@]12c3[nH]c4ccc(OC)cc4c3CCN1C(=O)C(CC(=O)NCc1ccco1)C[C@@H]2C(=O)N1CCN(C(=O)C2CC2)CC1` (stereo partly specified): the Potency result was “inactive”.

In the case of `CCN1C(=O)[C@H]2[C@@H](c3ccc(C)cc3)N3C(=O)N(c4cccc(Br)c4)C(=O)[C@@]3(CC)[C@H]2C1=O`, the Potency entry was “inactive”.

Consider `Cc1nn(-c2ccccc2)nc1C(=O)OCC(=O)N1CCCCC1C` (stereo unspecified), for which the Potency entry was “inactive”.

As to `CCCn1c(C)cc(/C=C(\C#N)C(=O)OCC(=O)N(C)c2c(N)n(Cc3ccccc3)c(=O)[nH]c2=O)c1C`, the Potency entry is “inactive”.

As for `CC(=O)c1c(C)[nH]c(C(=O)OCC(=O)Nc2c(C)cccc2C)c1C`, the Potency is 20.6 µM (active).

Turning to `O=S(=O)(NCCc1ccncc1)c1ccccc1`, the Potency result was “inactive”.

Consider `C[C@H](CO)N1C[C@H](C)[C@@H](CN(C)Cc2ccc3c(c2)OCO3)OCc2cnnn2CCCC1=O`, for which the Potency entry is “inactive”.

In the case of `O=C(Cn1c(=O)n(Cc2ccco2)c(=O)c2ccccc21)NCC1CCCO1` (stereo unspecified), the Potency entry is “inactive”.

Regarding `S=C(Nc1ccc(Br)cc1Cl)N1CCC2(CC1)OCCO2`, the Potency result is “inactive”.

Regarding `N#C/C(=C(\O)C(F)(F)F)c1nnc2n1CCCCC2`, the Potency entry was “inactive”.

With `CC(C)OC(=O)CN1C(=O)C(=O)c2ccccc21`, the Potency was 13 µM (active).

Take `O=C(Oc1cccnc1)c1cc2ccccc2oc1=O`: the Potency entry was “inactive”.

For the molecule `COc1ccc(N2C(=O)CC(N3CCC(C(N)=O)CC3)C2=O)cc1` (stereo unspecified), the Potency result was “inactive”.

For the molecule `O=C(Nc1ccc(Cl)cc1)Nc1ccc(Oc2cccnc2)nc1`, the Potency was 18.4 µM (active).

`COc1ccc(N2CC(C(=O)NCCS(=O)(=O)N3CCN(c4ccccc4)CC3)CC2=O)cc1` (stereo unspecified): the Potency result is “inactive”.

On to `CN(C)C(=O)c1cccn(Cc2cccc(C(F)(F)F)c2)c1=O`, for which the Potency entry was “inactive”.

As to `CC(C)CNC(=S)NNC(=O)c1ccccc1OC(F)F`, the Potency entry was “inactive”.

As to `CCN(C(=O)CSc1nnnn1-c1ccc(OC)cc1)C1CCS(=O)(=O)C1` (stereo unspecified), the Potency entry is “inactive”.

`COc1ccc(OC)c(-n2nnc3c(sc4nc(C)c(Br)c(C)c43)c2=O)c1`: the Potency entry is “inactive”.

Consider `CCN(CC)S(=O)(=O)c1ccc(C(=O)N2CCN(C3=NS(=O)(=O)c4ccccc43)CC2)cc1`, for which the Potency result is “inactive”.

`COC(=O)C1[C@H]2SC(C)(C)C(C(=O)OC)N2C(=O)N1Cc1nc2ccccc2s1` (stereo partly specified): the Potency entry was “inactive”.

On to `O=C1NC[C@H](CCCCN2CCN(CCc3ccccc3)C(=O)C2=O)N(CC2CCCCC2)C1=O`, for which the Potency entry was “inactive”.

In the case of `Cc1ccc(-c2cccc([C@H]3[C@@H]4C=CC[C@@H](C)[C@@H]4C(=O)N3Cc3ccccc3)c2)cc1`, the Potency is 14.6 µM (active).

Take `CN(C)c1ccc(/C=N/N(Cc2ccccc2)c2ccccc2)cc1`: the Potency entry is “inactive”.

For the molecule `O=C(O)c1cccc(NC(=S)N/N=C/c2c[nH]c3ccccc23)c1`, the Potency result is “inactive”.

For the molecule `COc1ccc(C(=O)NC2CC(C)(C)NC(C)(C)C2)cc1OC`, the Potency entry is “inactive”.

As for `O=C(O)CCC(=O)NCc1ccc2[nH]c3c(c2c1)CCCC3`, the Potency entry was “inactive”.

On to `Cc1cc(C)cc(NC(=O)Cn2cnc3c(nnn3Cc3ccc(F)cc3)c2=O)c1`, for which the Potency entry is “inactive”.

In the case of `COc1ccccc1N1CCN(C(=O)c2ccc(S(=O)(=O)N3CCCCC3)cc2)CC1`, the Potency is 23.1 µM (active).

For the molecule `COc1cccc(C(O)c2nc3ccccc3n2C)c1` (stereo unspecified), the Potency entry was “inactive”.

With `O=C(NNc1nc(N2CCCC2)nc(N2CCCC2)n1)c1ccccc1`, the Potency result was “inactive”.

Regarding `c1ccc(Nc2nc(N3CCOCC3)c3ccccc3n2)cc1`, the Potency is 20.6 µM (active).

For `CN(CCc1ccccc1)C(=O)c1cccc(NC(=O)Cc2cccc(NC(=O)C3CCCN(C(=O)C4CCC4)C3)c2)c1` (stereo unspecified), the Potency was 18.4 µM (active).

Consider `CCOC(=O)c1nc(Nc2ccc(C(=O)OC)cc2)c2ccccc2n1`, for which the Potency was 7.31 µM (active) and 16.4 µM (active).

For the molecule `Cc1cccc(-c2nc(SCc3ccc(Br)cc3)n3[nH]c(=O)cc3n2)c1`, the Potency was 16.4 µM (active).

On to `CCCCc1ccc(NC(=O)CN2C(=O)NC(Cc3ccccc3)C2=O)cc1` (stereo unspecified), for which the Potency entry was “inactive”.

Take `CCn1c(=O)cc(O)c2ccccc21`: the Potency entry was “inactive”.

For the molecule `Cc1occc1-c1nnc(SCC(=O)NC2CCCCC2)o1`, the Potency result was “inactive”.

Take `CCn1c(=O)c(=O)[nH]c2c(=O)oc3ccc(S(=O)(=O)Nc4ccc(OC)cc4)cc3c21`: the Potency result was “inactive”.

In the case of `CC1(C)CN(Cc2cccnc2)C(=O)[C@H]1CC(=O)Nc1ccc(Br)cc1`, the Potency entry was “inactive”.

`COc1ccc(S(=O)(=O)NCCSc2nnnn2-c2ccccc2)cc1`: the Potency result was “inactive”.

For `C=CC(=O)c1ccc2ccccc2c1`, the Potency was 2.91 µM (active).

Take `COc1ccc(C)cc1N(C(=O)Cn1nnc(-c2ccc(C)o2)n1)C(C(=O)NC1CCCC1)c1ccncc1` (stereo unspecified): the Potency result is “inactive”.

Turning to `O=C(Cc1ccc(S(=O)(=O)N2CCOCC2)s1)N1CCN(c2ccc(C(F)(F)F)cc2[N+](=O)[O-])CC1`, the Potency is 14.6 µM (active).

Take `Cc1ccc(S(=O)(=O)n2nc(C)c(S(=O)(=O)N3CCCCCC3)c2C)cc1`: the Potency result was “inactive”.

For the molecule `CN(CC(=O)NCCc1ccccn1)S(=O)(=O)c1ccc(Cl)cc1`, the Potency result is “inactive”.

Consider `COc1cccc(CNC(=O)CCCC(=O)Nc2cccc([N+](=O)[O-])c2)c1`, for which the Potency result was “inactive”.

Turning to `CCc1nnc(NC(=O)c2ccco2)s1`, the Potency entry was “inactive”.

As to `COc1ccc(CNC(=O)CCn2cccc2)cc1`, the Potency result is “inactive”.

Regarding `COc1ccc(OC)c(NC(=O)c2sc3nc(C)cc(C)c3c2N)c1`, the Potency result is “inactive”.

Consider `Cc1ccc(Cl)cc1NC(=O)c1ccccn1`, for which the Potency result is “inactive”.

On to `O=C(CN(C(=O)CCC(=O)Nc1nccs1)c1ccc(F)cc1)NCc1ccc2c(c1)OCO2`, for which the Potency entry is “inactive”.

`COCCn1c(=O)[nH]c2cc(C(=O)NCc3cccnc3)ccc2c1=O`: the Potency result is “inactive”.

As for `O=C(CSc1ncc(CO)n1Cc1ccc(F)cc1)NCc1ccco1`, the Potency result was “inactive”.

Regarding `Cn1ccsc1=NC(=O)c1cc(S(=O)(=O)N2CCOCC2)ccc1Cl`, the Potency result is “inactive”.

Turning to `CCSc1nc(O)c(C(c2cccc(OC)c2)c2c(O)nc(SCC)[nH]c2=O)c(=O)[nH]1`, the Potency entry was “inactive”.

In the case of `COc1cccc(NC(=O)CN(C)C(=O)c2cc(Cl)nc3ccccc23)c1`, the Potency result is “inactive”.

As to `O=C(CCn1ccc([N+](=O)[O-])n1)Nc1nccs1`, the Potency entry is “inactive”.

As for `C=C1c2cccc(OC)c2O[C@H](C(=O)OCC)[C@@H]1CCCCCC`, the Potency entry was “inactive”.

Take `Cc1cccc(OCC(=O)Nc2ccc(C(=O)O)cc2NC(=O)COc2cccc(C)c2)c1`: the Potency entry was “inactive”.

`C=CCn1c(SCC(=O)CC(=O)OCC)nc2cc(C(=O)N3CCC(C(N)=O)CC3)ccc2c1=O`: the Potency result was “inactive”.

Take `Cc1cc(C)c(C(N)=O)c(Cl)n1`: the Potency entry was “inactive”.

With `Cc1ccc(-c2cn3c(n2)sc2cc(C(=O)NCCCc4ccccc4)ccc23)cc1`, the Potency is 14.6 µM (active).

Consider `CNC(=O)c1cccc2nc3ccccc3nc12`, for which the Potency entry is “inactive”.

Regarding `Cc1c(C)n(Cc2ccc(Cl)cc2)c2ccc(C(=O)NCCc3ccc(S(N)(=O)=O)cc3)cc12`, the Potency was 18.4 µM (active).

The record behind these values is PubChem BioAssay AID686979 (National Center for Advancing Translational Sciences (NCATS), 2013).
